Tests used:
Assay in all cases: PBM binding z-score (relative to random genomic background probes); higher = stronger binding; sequences stand for … in GC…GCGATTGACAGCGTAGAATGAAGG
[1] = tested on: PPARg:RXRa DBDmut IVT, anti-RXR (DBD mutation: RXRa K156A/R161A, NR concentration 270 nM, RXRa partner concentration 90 nM)
How it was run: (§1)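 Scanned fluorescence from custom Agilent 4×180K protein-binding microarrays was regression-normalized. Binding z-scores use random background probes as reference. Ligand-free nuclear receptor dimers were incubated on the arrays for 1 h and detected with antibodies against each partner (one per run).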

[2] = tested on: PPARg:RXRa IVT, anti-PPARg (NR concentration 270 nM, RXRa partner concentration 90 nM)
How it was run: as §1

[3] = tested on: PPARg DBDmut:RXRa IVT, anti-PPARg (DBD mutation: PPARg1 K132A/R137A, NR concentration 270 nM, RXRa partner concentration 90 nM)
How it was run: as §1

[4] = tested on: PPARg DBDmut IVT, anti-PPARg (DBD mutation: PPARg1 K132A/R137A, NR concentration 270 nM)
How it was run: as §1

[5] = tested on: PPARg homodimer (NR concentration 180 nM)
How it was run: as §1

[6] = tested on: PXR:RXRa (NR concentration 270 nM, RXRa partner concentration 90 nM)
How it was run: as §1

[7] = tested on: PXR homodimer (NR concentration 270 nM)
How it was run: as §1

[8] = tested on: RARa:RXR (NR concentration 270 nM, RXRa partner concentration 90 nM)
How it was run: as §1

[9] = tested on: RARa homodimer (NR concentration 270 nM)
How it was run: as §1

[10] = tested on: RARb:RXRa (NR concentration 270 nM, RXRa partner concentration 90 nM)
How it was run: as §1

[11] = tested on: RARb homodimer (NR concentration 270 nM)
How it was run: as §1

[12] = tested on: RARg:RXRa (NR concentration 270 nM, RXRa partner concentration 90 nM)
How it was run: as §1

[13] = tested on: RARg homodimer (NR concentration 270 nM)
How it was run: as §1

[14] = tested on: RXRa DBDmut IVT, anti-RXR (DBD mutation: RXRa K156A/R161A, NR concentration 90 nM)
How it was run: as §1

[15] = tested on: RXRa homodimer (NR concentration 180 nM)
How it was run: as §1

[16] = tested on: THRa:RXRa (NR concentration 90 nM, RXRa partner concentration 90 nM)
How it was run: as §1

[17] = tested on: THRa homodimer (NR concentration 90 nM)
How it was run: as §1

[18] = tested on: VDR homodimer (NR concentration 270 nM)
How it was run: as §1

Sequence | PBM binding z-score [1] | PBM binding z-score [2] | PBM binding z-score [3] | PBM binding z-score [4] | PBM binding z-score [5] | PBM binding z-score [6] | PBM binding z-score [7] | PBM binding z-score [8] | PBM binding z-score [9] | PBM binding z-score [10] | PBM binding z-score [11] | PBM binding z-score [12] | PBM binding z-score [13] | PBM binding z-score [14] | PBM binding z-score [15] | PBM binding z-score [16] | PBM binding z-score [17] | PBM binding z-score [18]
CCTACCGGGCCAAGGTCATTGATCAGTCAAAGCA | 0.244 | 1.19 | -0.794 | -1.36 | 1.88 | 3.79 | 1.52 | 4 | 0.296 | 3.42 | 3.48 | 3.89 | 3.32 | 0.804 | 3.5 | 3.58 | 2.77 | 3.08
GCTAGCAGGCCATTTGGGTTACTCAATGACGGGC | 0.933 | 0.903 | -0.422 | -0.474 | -0.558 | -0.229 | -0.482 | 0.178 | -0.714 | 0.189 | -0.137 | -0.0989 | 0.178 | -0.102 | 0.0436 | 0.307 | -0.64 | -0.276
GCTAATAGTTGAAAGGGCAACCGAATGATTCTCG | 0.302 | 1.27 | -0.057 | -0.27 | 0.836 | 0.859 | -0.00303 | 1.61 | 0.745 | 2.21 | 2.13 | 1.68 | 1.44 | 0.805 | 1.76 | 0.716 | -0.4 | 0.235
CCTAACAGGCCAATCTGGGTCACTCAAGGCTTGA | 4.43 | 5.18 | 0.79 | -0.8 | 1.16 | 1.3 | 0.00111 | 1.43 | 0.117 | 1.77 | 2.38 | 1.47 | 1.75 | 0.498 | 0.758 | 3.85 | 0.717 | 0.191
ATCGAAAGGACGAAGGTGAGTATACCCACCCGAA | -0.74 | 0.283 | -0.404 | -0.244 | 0.0409 | 0.00854 | -0.3 | -0.0536 | 0.0942 | 1.17 | 0.646 | 1.11 | 1.26 | -0.397 | 0.555 | 0.23 | -0.316 | -0.271
CCAGACAGGCGAAAGGTAACTCAGTCTGGTACGC | -0.357 | -0.108 | -0.986 | -1.21 | -0.19 | -0.328 | -0.718 | -0.0922 | -0.38 | -0.0959 | -0.261 | 0.0389 | -0.491 | -0.267 | 0.25 | -0.18 | -0.896 | -0.57
CCTAGCAGGCCAGTGTCACTCAAGCATTTCGCTT | 1.35 | 0.117 | -1.21 | -1.52 | -0.723 | -0.407 | -0.826 | -0.184 | -0.658 | 0.286 | 0.0425 | -0.0888 | -0.171 | 0.13 | -0.38 | -0.213 | -0.656 | -0.509
TCTATTAGTTGATTATGGCAACCGAAACAGCGGA | 2.17 | 0.613 | 1.3 | 1.66 | 1.37 | 0.553 | 0.671 | 0.747 | 1.89 | 0.407 | -0.245 | 0.408 | 0.199 | 1.38 | 0.509 | 0.165 | 0.396 | 0.715
CCTACTGGGCCATCAGGTCATAGATATCAACGTT | 4.5 | 5.08 | 0.923 | -0.119 | 1.49 | 1.15 | 0.269 | 1.87 | 0.283 | 1.99 | 2.46 | 2.03 | 1.95 | -0.116 | 1.28 | 3.09 | 2.91 | 1.11
GCTTGTAGATCAAGGTTGAGAAAGACTAAGCTAA | 0.308 | 0.797 | -0.562 | -0.558 | -0.108 | -0.354 | -0.235 | -0.162 | -0.337 | -0.367 | -0.753 | -0.343 | -0.385 | 0.0122 | -0.32 | -0.135 | -0.906 | -0.235
ATATGTAGGTTACATCCGGGACATTCAGGCTATG | 7.57 | 7.46 | 4.54 | 2.06 | 1.33 | 0.599 | 0.5 | 0.964 | 0.969 | 1.08 | 0.852 | 1.56 | 1.27 | 0.669 | 1.27 | 2.66 | 1.46 | 0.967
TCTTGTAGATCAACGGTTAAGAAAGCCGAAGCCT | 1.73 | 0.568 | 0.699 | 0.541 | 0.0861 | 0.292 | -0.149 | 0.701 | 0.15 | 0.235 | -0.249 | -0.0923 | -0.227 | 0.721 | 0.21 | -0.24 | -0.541 | -0.227
TCATATAGGTAAAAGGTGAAAATCGGTGTGGTAA | 5.1 | 5.08 | 1.43 | 0.511 | 2.07 | 1.97 | 0.321 | 3.05 | 1.48 | 1.78 | 1.58 | 2.04 | 0.775 | 1.69 | 3.08 | 1.56 | 0.242 | 0.627
ACTATTAGTTGACTTAGGGCAACGGATACGACGC | 0.00929 | 0.309 | 1.35 | 1.09 | 0.328 | 0.113 | 0.452 | 0.313 | 0.0802 | 0.718 | 0.939 | 0.643 | 1.01 | 0.466 | 0.497 | 1.47 | 0.279 | -0.0346
CGGCCAAGGTCAGCAGGTCAGTGAAAGCGACGTG | 3.06 | 3.74 | -0.746 | -1.2 | 2.33 | 3.48 | 0.241 | 4.37 | 0.145 | 5.34 | 5.01 | 6.21 | 6.95 | 2.22 | 5.05 | 3.85 | 1.94 | 1.09

— the supplement of paper PMC6555819
